Consider seven sequences from publication PMC8384837, “Expanding the binding specificity for RNA recognition by a PUF domain”.

What all share (test): yeast three-hybrid, YBZ-1, SC-Leu-His + 0.5 mM 3-AT, 4 days
Conditions in all cases: tags: N-Gal4 AD-HA kept; label: inside an RPR1-promoter hybrid RNA with tandem MS2 sites; ssRNA

For assay [1], the target named is PUM1 PUF domain R5-KNL (Homo sapiens, UniProt Q14671 828-1176, C1007K;R1008N;Q1011L). A digest of the protocol:
(§1)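 Pumilio-1 PUF domain libraries, randomized at the three base-contacting residues of each repeat, were co-expressed with matching RNA elements from a centromeric plasmid in strain YBZ-1, which carries a LexA–MS2 coat fusion and a HIS3 reporter. Transformants grew for four days on SC-Leu (input) or on SC-Leu-His + 0.5 mM 3-AT (selection), and the repeat regions were PCR-amplified and Illumina-sequenced. The interaction score is the log change in variant frequency from input to selection. That logarithm is base 2, with a pseudocount of 1 where a variant was absent.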

Assay [2] has as its target PUM1 PUF domain R5-RCD (Homo sapiens, UniProt Q14671 828-1176, C1007R;R1008C;Q1011D). Summed up: as §1
Assay [3] deals with PUM1 PUF domain R5-KRA (Homo sapiens, UniProt Q14671 828-1176, C1007K;Q1011A). Summed up:
as §1

Assay [4] concerns the target PUM1 PUF domain R2-RRV (Homo sapiens, UniProt Q14671 828-1176, N899R;Y900R;Q903V). Summed up: as §1
Assay [5] addresses PUM1 PUF domain R4-DRI (Homo sapiens, UniProt Q14671 828-1176, N971D;H972R;Q975I). A digest of the protocol: as §1
The target of assay [6] is PUM1 PUF domain R3-SSQ (Homo sapiens, UniProt Q14671 828-1176, C935S;R936S). A digest of the protocol:
as §1

Assay [7] has as its target PUM1 PUF domain R3-VCI (Homo sapiens, UniProt Q14671 828-1176, C935V;R936C;Q939I). A digest of the protocol: as §1
In assay [8] the target is PUM1 PUF domain R3-LRL (Homo sapiens, UniProt Q14671 828-1176, C935L;Q939L). A digest of the protocol: as §1
Assay [9] has as its target PUM1 PUF domain R1-KYV (Homo sapiens, UniProt Q14671 828-1176, S863K;R864Y;Q867V). Summed up:
as §1

Take “GGCUAGAACUAGUGGAUCCCCCGGCGCCCGGCGGCUCGAGCCCGGGUAAGUGUCAAUAGUCUGCAUGCCGCCGGGCGCCAUGCCUGCAGGUCGACUCUAGAAAACAUG”: the binding signal is 4.73 log2 enrichment (interaction score) in assay [1], 3.7 log2 enrichment (interaction score) in assay [2] and 2.92 log2 enrichment (interaction score) in assay [3].

With “GGCUAGAACUAGUGGAUCCCCCGGCGCCCGGCGGCUCGAGCCCGGGUAAGUGUAAAGAGUCUGCAUGCCGCCGGGCGCCAUGCCUGCAGGUCGACUCUAGAAAACAUG”, the binding signal in assay [4] was 2.5 log2 enrichment (interaction score).

With “GGCUAGAACUAGUGGAUCCCCCGGCGCCCGGCGGCUCGAGCCCGGGUAAGUGUAAAUAGUCUGCAUGCCGCCGGGCGCCAUGCCUGCAGGUCGACUCUAGAAAACAUG”, the binding signal in [5] was 5.23 log2 enrichment (interaction score); in assay [6], 2.66 log2 enrichment (interaction score); in [7], 2.74 log2 enrichment (interaction score).

Regarding “GGCUAGAACUAGUGGAUCCCCCGGCGCCCGGCGGCUCGAGCCCGGGUAAGUGUAAGUAGUCUGCAUGCCGCCGGGCGCCAUGCCUGCAGGUCGACUCUAGAAAACAUG”, the binding signal in [8] is 2.89 log2 enrichment (interaction score).

“GGCUAGAACUAGUGGAUCCCCCGGCGCCCGGCGGCUCGAGCCCGGGUAAGUGUAAUUAGUCUGCAUGCCGCCGGGCGCCAUGCCUGCAGGUCGACUCUAGAAAACAUG”: in assay [8], the binding signal was 0.28 log2 enrichment (interaction score).

As for “GGCUAGAACUAGUGGAUCCCCCGGCGCCCGGCGGCUCGAGCCCGGGUAAGUGUUAAUAGUCUGCAUGCCGCCGGGCGCCAUGCCUGCAGGUCGACUCUAGAAAACAUG”, the binding signal is 2.68 log2 enrichment (interaction score) in assay [2] and 0.81 log2 enrichment (interaction score) in assay [3].

Turning to “GGCUAGAACUAGUGGAUCCCCCGGCGCCCGGCGGCUCGAGCCCGGGUAAGUGUAAAUUGUCUGCAUGCCGCCGGGCGCCAUGCCUGCAGGUCGACUCUAGAAAACAUG”, the binding signal in assay [9] was 2.06 log2 enrichment (interaction score).
